Reference: PubChem BioAssay AID1159580 (chemical genetic matrix, 2015)
In all, about 5,500 compounds went through this assay and about 2,000 (36%) were called active. About 18% were inconclusive and are not listed. Rule as the data show it: active = normalized growth mostly below about 0.91 (no sharp cut-off); inconclusive = no clear call, values can overlap the other calls; inactive = mostly above about 0.92. The list shows a part of the results.

Experiment: chemical genetic growth profiling, strain panel (AID 1159580);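 also: tested at 20 µM; growth read once vehicle control cultures reached saturation at 30 °C; 1 = growth at the plate median or of vehicle wells; lower values mean less growth of the strain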
Conditions: growth OD

Measured: normalized growth

COc1cc(C)c2c(=O)c3c(O)cc(OC)cc3oc2c1
inactive: S. cerevisiae deletion strains, locus YAL013W, strain DEP1, active compounds read low 1.01 | S. cerevisiae deletion strains, locus YBR021W, strain FUR4, active compounds read low 0.968 | S. cerevisiae deletion strains, locus YBR229C, strain ROT2, active compounds read low 1.02 | S. cerevisiae deletion strains, locus YCL029C, strain bik1, active compounds read low 0.991 | S. cerevisiae deletion strains, locus YDL035C, strain GPR1, active compounds read low 1.01 | S. cerevisiae deletion strains, locus YDL074C, strain BRE1, active compounds read low 1.02 | S. cerevisiae deletion strains, locus YDL101C, strain DUN1, active compounds read low 1.02 | S. cerevisiae deletion strains, locus YDL134C, strain PPH21, active compounds read low 1.01 | S. cerevisiae deletion strains, locus YDL185W, strain tfp1, active compounds read low 0.991 | S. cerevisiae deletion strains, locus YDL192W, strain arf1, active compounds read low 0.986 | S. cerevisiae deletion strains, locus YDR101C, strain arx1, active compounds read low 0.981 | S. cerevisiae deletion strains, locus YDR150W, strain NUM1, active compounds read low 1.02 | S. cerevisiae deletion strains, locus YDR162C, strain NBP2, active compounds read low 1.02 | S. cerevisiae deletion strains, locus YDR318W, strain mcm21, active compounds read low 0.986 | S. cerevisiae deletion strains, locus YDR388W, active compounds read low 0.981 | S. cerevisiae deletion strains, locus YDR502C, strain sam2, active compounds read low 0.982 | S. cerevisiae deletion strains, locus YEL061C, strain CIN8, active compounds read low 1.01 | S. cerevisiae deletion strains, locus YER110C, active compounds read low 0.977 | S. cerevisiae deletion strains, locus YER155C, strain BEM2, active compounds read low 1 | S. cerevisiae deletion strains, locus YER167W, strain BCK2, active compounds read low 1.01 | S. cerevisiae deletion strains, locus YGL078C, strain dbp3, active compounds read low 0.976 | S. cerevisiae deletion strains, locus YGL086W, strain mad1, active compounds read low 0.982 | S. cerevisiae deletion strains, locus YGL248W, strain PDE1, active compounds read low 1.02 | S. cerevisiae deletion strains, locus YGR078C, strain PAC10, active compounds read low 1 | S. cerevisiae deletion strains, locus YGR135W, strain pre9, active compounds read low 0.977 | S. cerevisiae deletion strains, locus YGR229C, strain SMI1, active compounds read low 0.996 | S. cerevisiae deletion strains, locus YGR252W, strain gcn5, active compounds read low 0.929 | S. cerevisiae deletion strains, locus YHR030C, strain SLT2, active compounds read low 1.01 | S. cerevisiae deletion strains, locus YHR079C, strain IRE1 (second series), active compounds read low 0.977 | S. cerevisiae deletion strains, locus YHR094C, strain hxt1, active compounds read low 0.991 | S. cerevisiae deletion strains, locus YHR129C, strain ARP1, active compounds read low 1.01 | S. cerevisiae deletion strains, locus YHR200W, strain rpn10, active compounds read low 0.975 | S. cerevisiae deletion strains, locus YIL066C, strain RNR3, active compounds read low 1.01 | S. cerevisiae deletion strains, locus YIL073C, strain SPO22, active compounds read low 0.967 | S. cerevisiae deletion strains, locus YIL125W, strain kgd1, active compounds read low 0.984 | S. cerevisiae deletion strains, locus YIR030C, strain dcg1, active compounds read low 0.994 | S. cerevisiae deletion strains, locus YJL095W, strain BCK1, active compounds read low 0.995 | S. cerevisiae deletion strains, locus YJL134W, strain LCB3, active compounds read low 1.01 | S. cerevisiae deletion strains, locus YJL168C, strain set2, active compounds read low 0.982 | S. cerevisiae deletion strains, locus YJL187C, strain SWE1 (second series), active compounds read low 1.02 | S. cerevisiae deletion strains, locus YJR043C, strain POL32, active compounds read low 0.999 | S. cerevisiae deletion strains, locus YJR075W, strain HOC1, active compounds read low 1.01 | S. cerevisiae deletion strains, locus YKL009W, strain mrt4, active compounds read low 0.984 | S. cerevisiae deletion strains, locus YKL068W, active compounds read low 0.993 | S. cerevisiae deletion strains, locus YKL085W, strain MDH1 (second series), active compounds read low 1.03 | S. cerevisiae deletion strains, locus YKL085W, strain MDH1, active compounds read low 1.03 | S. cerevisiae deletion strains, locus YKL190W, strain CNB1, active compounds read low 1.01 | S. cerevisiae deletion strains, locus YKR001C, strain vps1, active compounds read low 0.982 | S. cerevisiae deletion strains, locus YLR039C, strain RIC1, active compounds read low 1.04 | S. cerevisiae deletion strains, locus YLR058C, strain SHM2, active compounds read low 1.02 | S. cerevisiae deletion strains, locus YLR102C, strain apc9, active compounds read low 0.982 | S. cerevisiae deletion strains, locus YLR262C, strain YPT6, active compounds read low 1.04 | S. cerevisiae deletion strains, locus YLR268W, strain sec22, active compounds read low 0.987 | S. cerevisiae deletion strains, locus YLR330W, strain CHS5, active compounds read low 1.02 | S. cerevisiae deletion strains, locus YLR342W, strain FKS1 (second series), active compounds read low 0.996 | S. cerevisiae deletion strains, locus YLR371W, strain rom2, active compounds read low 0.984 | S. cerevisiae deletion strains, locus YLR418C, strain cdc73, active compounds read low 0.981 | S. cerevisiae deletion strains, locus YML016C, strain PPZ1, active compounds read low 1.02 | S. cerevisiae deletion strains, locus YML032C, strain rad52, active compounds read low 0.978 | S. cerevisiae deletion strains, locus YML124C, strain tub3, active compounds read low 0.985 | S. cerevisiae deletion strains, locus YMR078C, strain ctf18, active compounds read low 0.993 | S. cerevisiae deletion strains, locus YMR223W, strain ubp8, active compounds read low 0.98 | S. cerevisiae deletion strains, locus YMR263W, strain SAP30, active compounds read low 1.01 | S. cerevisiae deletion strains, locus YMR307W, strain GAS1, active compounds read low 0.976 | S. cerevisiae deletion strains, locus YNL067W, strain RPL9B, active compounds read low 1.01 | S. cerevisiae deletion strains, locus YNL128W, strain TEP1, active compounds read low 1.01 | S. cerevisiae deletion strains, locus YNL153C, strain GIM3, active compounds read low 1.01 | S. cerevisiae deletion strains, locus YNL233W, strain BNI4, active compounds read low 1.01 | S. cerevisiae deletion strains, locus YNL250W, strain rad50, active compounds read low 0.992 | S. cerevisiae deletion strains, locus YNL271C, strain bni1, active compounds read low 0.98 | S. cerevisiae deletion strains, locus YNL298W, strain CLA4, active compounds read low 0.976 | S. cerevisiae deletion strains, locus YNL307C, strain MCK1, active compounds read low 0.981 | S. cerevisiae deletion strains, locus YNL322C, strain KRE1, active compounds read low 1.01 | S. cerevisiae deletion strains, locus YNR052C, strain pop2, active compounds read low 0.978 | S. cerevisiae deletion strains, locus YOL006C, strain TOP1, active compounds read low 1.05 | S. cerevisiae deletion strains, locus YOL012C, strain htz1 1.37 | S. cerevisiae deletion strains, locus YOL147C, strain pex11, active compounds read low 0.985 | S. cerevisiae deletion strains, locus YOR061W, strain CKA2, active compounds read low 1.02 | S. cerevisiae deletion strains, locus YOR069W, strain VPS5, active compounds read low 1.01 | S. cerevisiae deletion strains, locus YOR136W, strain idh2, active compounds read low 0.979 | S. cerevisiae deletion strains, locus YOR144C, strain elg1, active compounds read low 0.99 | S. cerevisiae deletion strains, locus YOR184W, strain ser1, active compounds read low 0.969 | S. cerevisiae deletion strains, locus YOR316C, strain cot1, active compounds read low 0.982 | S. cerevisiae deletion strains, locus YPL055C, strain LGE1, active compounds read low 1.01 | S. cerevisiae deletion strains, locus YPL241C, strain CIN2, active compounds read low 0.99 | S. cerevisiae deletion strains, locus YPR119W, strain clb2, active compounds read low 0.98 | S. cerevisiae deletion strains, locus YPR141C, strain kar3, active compounds read low 1 | S. cerevisiae deletion strains, locus YPR163C, strain tif3, active compounds read low 0.988 | S. cerevisiae deletion strains, locus YPR167C, strain met16, active compounds read low 0.985 | S. cerevisiae deletion strains, strain wtn01, active compounds read low 0.986 | S. cerevisiae strains, strain wild type, active compounds read low 1.01
